Reference: PubChem BioAssay AID977630 (Broad Institute, 2014)
Screen size: about 1,600 compounds; fewer than 10 were called active. Inconclusive results (about 48%) are left out. Not all results are given here. Results with a measured potency or affinity are listed apart. A number with no mark means an inactive call.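 Rule for the calls: active = Normal-ribosome green reporter loss at least double humanized-ribosome red reporter loss, with overall culture growth inhibition under a set limit; inconclusive = no clear call, values can overlap the other calls; inactive = the rest.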

Assay: E. coli growth inhibition, wild-type GFP versus H38 humanized RFP strain – H38 mutant RFP vs wild-type GFP, cherry-pick, dose response (AID 977630)
Settings: mixed culture, 24 h; series mostly up to 50 µM; activity change, negative = inhibition: at the top concentration

Structure (SMILES) | activity change, negative = inhibition
CN(C)S(=O)(=O)c1cccc(NC(=O)c2ccc3c(c2)S(=O)(=O)N=C2CCCCCN23)c1 | -18.5
CC1Cc2cc(-c3csc(NC(=O)Cc4ccccc4)n3)ccc2N1S(C)(=O)=O (stereo not drawn) | 1.07
CCN=C1NN=C(c2ccc(C)cc2)CS1 | 3.76
COc1cc(CCN(C(=O)c2cc3ccccc3[nH]2)C(c2ccccn2)c2nc3ccccc3[nH]2)cc(OC)c1 (stereo not drawn) | -14
NS(=O)(=O)c1ccc(CCNC(=O)CCCCCNc2nc(=S)[nH]c3ccccc23)cc1 | -12
CC(C)(C)S(=O)(=O)Cc1nc(-c2ccc(Cl)c(Cl)c2)cs1 | -9.14
Fc1ccc(-c2nc3ccc(Cl)cn3c2Cc2cccc(Cl)c2)cc1 | -14.6
Cc1cc(C(N)=O)nn1-c1c(Cl)cc(Cl)cc1Cl | -5.75
Cc1ccc(NC(=O)COC(=O)CCNS(=O)(=O)c2c(Cl)cccc2Cl)cc1 | 1.03
CSc1nnnn1-c1ccc(Cl)cc1 | -7.03
Cc1noc(C)c1S(=O)(=O)N(Cc1ccccc1)C(C)C | -6.23
Cc1cccc(-n2cnc3cc([N+](=O)[O-])ccc32)c1 | -3.92
Cc1ccc(S(=O)(=O)N2CCCCC2C(=O)N2CCN(c3ccccc3F)CC2)cc1 (stereo not drawn) | -9.62
COC(=O)c1cc(C(=O)c2c(C)cc3ccccn23)cc([N+](=O)[O-])c1 | -18.9
[O-][n+]1ccccc1/C=C/c1ccccc1 | -10.1
Fc1ccccc1C1CCN(Cc2nc(COc3ccccc3)no2)C1 (stereo not drawn) | 2
CC(=O)c1ccc(OCC(=O)Nc2ccc3c(c2)CCC3)cc1 | -2.25
Cc1ccc(Cc2c(-c3cccc(Br)c3)nc3ccc(C)cn23)cc1 | -2.64
COc1ccc(S(=O)(=O)N2CCOc3ccccc32)cc1 | -7.99
COc1ccc(-c2csc(NC(=O)c3ccccc3S(C)(=O)=O)n2)cc1 | -8.44
O=C(OCC(=O)N1CCOCC1)c1cccc(S(=O)(=O)N2CCCc3ccccc32)c1 | -7.89
O=C(CCC(=O)N1CCN(c2ccc(F)cc2)CC1)c1ccc(F)cc1 | -7.74
COc1ccc(C(=O)Nc2cccc3ccccc23)cc1 | -9.35
Cc1cc(-c2ccc(C)c(S(=O)(=O)NCC3CCN(Cc4ccccc4F)CC3)c2)on1 | -4.91
O=S(=O)(c1cnc(Cl)c(Cl)c1)N1CCc2ccccc21 | -6.18
O=C(COC(=O)c1ccccc1O)NCCC1=CCCCC1 | -14.3
C=CCN(c1ccccc1)S(=O)(=O)c1ccc(Cl)c(C(=O)OCC(=O)NCCCN2CCCC2=O)c1 | -3.83
CCN(C(=O)COC(=O)CCc1ccccc1)c1ccccc1 | -2.42
